Laboratory results published in PubChem BioAssay.

Experiment: differential killing of epithelial or mesenchymal cells, primary screen, imaging, PC-3E GFP, TEM4-18 mCherry, co-culture (AID 1345086);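 note: cells exposed to compound for 72 h before imaging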
Conditions: imaging cell counts, measured here: mesenchymal TEM4-18 mCherry cell survival, at 1 µM

Compound	normalised cell number
Cc1oc(=O)c2c(O)cc(O)c(C)c2c1C	1.14
CO[C@H]1OC2COC(c3ccccc3)OC2[C@H](OCc2ccccc2)[C@@H]1OCc1ccccc1 (stereo not given in full)	1.15
O=C(Nc1ccccc1)Nc1ccc(CO)cc1	1.01
C=C1C(=O)OC(C(=O)OC)C1CCCCCCCC(C)O (stereo not given)	1.18
O=C(O)C(O)C(O)C(O)C(O)C(=O)O (stereo not given)	1.05
CC(=O)OC1CC(C)OC(=O)CCC(O)CC1=O (stereo not given)	0.96
CC(C)CCCC(C)[C@H]1CCC2C3C=CC4=CC(=O)CC[C@]4(C)C3CC[C@@]21C (stereo not given in full)	0.93
N=c1ccn2c(n1)O[C@@H]1[C@@H](O)[C@H](CO)O[C@@H]12	0.27
C[C@H]1C(=O)CCC2[C@]3(C)CC[C@@]4(C)C5CC(C)(C)CC[C@]5(C)CC[C@]4(C)C3CC[C@@]21C (stereo not given in full)	1.13
C[C@@H]1CC[C@@]2(OC1)O[C@H]1CC3C4CC[C@H]5C[C@@H](O)CC[C@]5(C)C4CC[C@]3(C)[C@H]1[C@@H]2C (stereo not given in full)	1.03
C=C1OC(=O)[C@]2([C@H](C)C=CC(=O)[C@H]2O)[C@H]1O	1.14
COc1c(O)cc2c(c1O)C(=O)O[C@@H](C)[C@@H]2O	1.02
C[C@@]1(N)CCCCCN(c2c(F)cc3c(=O)c(C(=O)O)cn(C4CC4)c3c2Cl)C1	1
C=C[C@](C)(O)CC[C@@H]1[C@@]2(C)CCCC(C)(C)[C@@H]2CC[C@]1(C)O	1.21
CC(C)=C1CC[C@]2(C)[C@@H](O)CC[C@H]3[C@](C)(Cc4c[nH]c5ccccc45)[C@@H](C)CC[C@]132	0.94
NC(=O)c1cc(F)c(F)cc1NC1CC1	1.16
CC(CCOc1ccc(C(=O)O)cc1)C(=O)O (stereo not given)	1.14
COc1ccc2cc(C(C)=O)ccc2c1	1.12
C[C@@H]1C(=O)NC(Cc2ccccc2)C(=O)N2CCCC[C@H]2C(=O)O[C@H]([C@@H](C)CCCC[C@@H](C)O)C[C@H]1O (stereo not given in full)	0.93
CO/N=C1/C[C@]2(C[C@@H]3C[C@@H](C/C=C(\C)C[C@@H](C)/C=C/C=C4\COC5[C@H](O)C(C)=C[C@@H](C(=O)O3)[C@]45O)O2)O[C@H](/C(C)=C/C(C)C)[C@H]1C (stereo not given in full)	1.32

Compound	normalised cell number
O=C(O)C1CC(C2CCCCN2)CN2CCCCC12 (stereo not given)	1
CC(C)C1=CC2=CCC3[C@](C)(CCC[C@]3(C)C(=O)O)C2CC1 (stereo not given in full)	1.03
CNC1C(O[C@@H]2OC(CO)C(N)[C@H](O)C2O)OC2CC(N)[C@@H](OC3C(N)C[C@@H](N)C(O)[C@H]3O)OC2C1O (stereo not given in full)	1.1
COc1cc(O)c2c(c1C)C(C(C)=O)COC2=O (stereo not given)	0.28
O=C1CCC[C@@H](N2C(=S)OC[C@H]2c2ccccc2)C1	1.01
COc1cc(N)cc(OC)c1	0.91
COc1ccc(-c2oc3ccccc3c(=O)c2OC)cc1	1.08
COC(=O)C[C@@H]1C2(C)C(=O)C3CC4(OC3(O)C1(C)C)C1=CC(=O)O[C@@H](c3ccoc3)[C@]1(C)CCC42 (stereo not given in full)	0.96
C=C1C(=O)OC(C(=O)O)C1(O)CCCCCCCCC (stereo not given)	0.98
CC[C@@H]1OC(=O)c2c(OC)cc(=O)oc21	1.11
CC1CC2OC2/C=C/C(O)CC(=O)O1 (stereo not given)	1.02
O=C(O)c1ccc(-c2ccccc2)cc1	0.97
C[C@@H]1Cc2cccc(O)c2C(=O)O1	0.85
O=C(O)c1cc(O)c2c(c1)[C@@H]([C@@H]1c3cc(C(=O)O)cc(O)c3C(=O)c3c(O[C@H]4O[C@H](CO)[C@@H](O)[C@H](O)[C@H]4O)cccc31)c1cccc(O[C@H]3O[C@H](CO)[C@@H](O)[C@H](O)[C@H]3O)c1C2=O	0.84
CC1(C)C[C@]2(C)CC(=O)O[C@H]3OC(=O)[C@@H]4CC[C@@H]1[C@]342	0.96
CC(=O)[C@H]1CCC2C3C=CC4=CC(=O)CC[C@@]4(C)C3CC[C@@]21C (stereo not given in full)	0.87
O=C1N=NC(=O)N1c1ccccc1	1.03
Oc1ccc2c(c1)OCC1(O)Cc3cc(O)c(O)cc3C21 (stereo not given)	1.31
C[C@H]1C[C@H]2O[C@@H]2/C=C\C=C\C(=O)Cc2c(Cl)c(O)cc(O)c2C(=O)O1	0.87
C[C@]12CCc3occc3C1CC[C@@]13C[C@@H](CCC12)[C@@](O)(CO)C3 (stereo not given in full)	1.06
